From PubChem BioAssay (Tox21)
Where “and” joins values, the source holds several entries; their conditions need not be identical. Equal values may be shown once. Results filed as inconclusive are left out. Where a structure was tested more than once in an assay, its records may differ in their call. Calls of active or inactive are those of the source. The call rests on the fitted dose curve; in most records, active means well fitted cell-killing curve with a large enough effect in the repeat runs; inconclusive means weak or mixed curves, or effect the other way; inactive means flat fitted curve, though single readings scatter.

assay: qHTS RealTime-Glo MT Cell Viability Assay in HEK293 cells - 40 hour (AID 1224874); conditions: RealTime-Glo luminescence; max response: active compounds read low; further: nearly all actives have a fitted effect of over 50% in size
Description: U.S. Tox21 Program National Center for Advancing Translational Sciences [NCATS] NIH Chemical Genomics Center [NCGC] U.S. Environmental Protection Agency [EPA] National Institutes of Environmental Health Sciences [NIEHS] National Toxicology Program [NTP] U.S. Food and Drug Administration [FDA] Tox21 Assay Overview: Measure of cell viability is critical in the cell-base assay. Analysis of cell viability is necessary for the characterization of cell responses to cytotoxic drugs and environmental stress. A RealTime-Glo MT Cell Viability Assay to monitor cell viability in real time of continues cell culture during 40 hours of compound treatment was used to screen Tox21 10K library compounds in Hek293 cells. The RealTime-Glo MT Cell Viability Assay is a nonlytic, homogeneous, bioluminescent method to measure cell viability in real time using a simple, plate-based method. The assay involves adding NanoLuc luciferase and a cell-permeant prosubstrate to cells in culture. Viable cells reduce the proprietary prosubstrate to generate a substrate for NanoLuc luciferase. This substrate diffuses from cells into the surrounding culture medium, where it is rapidly used by the NanoLuc Enzyme to produce a luminescent signal. The signal correlates with the number of viable cells, making the assay well suited for cytotoxicity studies.
Tox21 Assay Protocol Summary: The mixture of Hek293 cell suspension and reagents were dispensed at 600cells/6 ul/well in 1536-well tissue culture treated black solid bottom plates using a Multidrop dispenser. After the assay plates were incubated at a 37 C/5% CO2 incubator for 5 hours, 23 nL of compounds dissolved in DMSO, positive and negative controls was transferred to the assay plate by a pintool work station. The plates were incubated at 37 C for 40 hours. The luminescence intensity were measured at 0h, 8h, 16h, 24h, 32h and 40h time points using ViewLux plate reader during compound treatment.
On the % scale 0 is the no-effect control and ±100 the full control effect; potency means the concentration at half of the fitted maximal effect.

Row | SMILES | Potency | max response
1 | O=C(Nc1ccc(Cl)cc1)Nc1ccc(Cl)c(Cl)c1 | 4.34 µM (active) and 3.89 µM (active) and 3.01 µM (active) | –
2 | O=C1OC2(c3cc(Br)c(O)c(Br)c3Oc3c2cc(Br)c(O)c3Br)c2c(Cl)c(Cl)c(Cl)c(Cl)c21 | – | -3.53% (inactive)
3 | Cc1[nH]c(=O)c(C#N)cc1-c1ccncc1 | – | 0.254% (inactive) and -5.73% (inactive)
4 | O=C(c1ccccc1)c1ccccc1O | – | -15.9% (inactive) and -14.9% (inactive)
5 | CCOCCOCCO | – | 10.2% (inactive) and 7.38% (inactive)
6 | Brc1cc(Oc2cc(Br)c(Br)c(Br)c2Br)c(Br)c(Br)c1Br | – | -1.03% (inactive) and -0.229% (inactive)
7 | CC1=CCC(C(C)(C)O)CC1 (stereo not given) | – | 3.53% (inactive) and 0% (inactive)
8 | CCCCNS(=O)(=O)c1ccccc1 | 4.36 µM (active) | -5.06% (inactive)
9 | Cc1c(OCC(F)(F)F)ccnc1CS(=O)c1nc2ccccc2[nH]1 (stereo not given) | 21.9 µM (active) and 10.7 µM (active) | –
10 | C=CC(C)(CCC=C(C)C)OC(C)=O (stereo not given) | – | 4.78% (inactive) and 0.789% (inactive)
11 | Nc1ncn([C@@H]2O[C@H](CO)[C@@H](O)[C@H]2O)c(=O)n1 | – | -27.7% (inactive) and 4.66% (inactive)
12 | O=C(/C=C/c1ccccc1)OCc1ccccc1 | – | 1.15% (inactive) and -0.532% (inactive)
13 | CCCCC(CC)COCC1CO1 (stereo not given) | – | 1.02% (inactive) and 0.683% (inactive)
14 | CCCc1c(OCCCCc2nn[nH]n2)ccc(C(C)=O)c1O | – | 0.608% (inactive) and 1.1% (inactive)
15 | CN1C(C(=O)Nc2ccccn2)=C(O)c2ccccc2S1(=O)=O | – | 10.9% (inactive) and -0.648% (inactive)
16 | O=CCc1ccccc1 | – | 1.86% (inactive) and -0.86% (inactive)
17 | c1ccc2c(c1)Oc1ccccc1S2 | – | -19.5% (inactive) and -6.23% (inactive)
18 | COc1cccc2c1C(=O)c1c(O)c3c(c(O)c1C2=O)C[C@@](O)(C(=O)CO)C[C@@H]3O[C@H]1C[C@H](N)[C@H](O)[C@H](C)O1 | 97.6 nM (active) and 190 nM (active) | –
19 | O=c1oc(=O)c2cc3c(=O)oc(=O)c3cc12 | – | 5.31% (inactive) and 2.56% (inactive)

Row | SMILES | Potency | max response
20 | S=C(NC1CCCCC1)NC1CCCCC1 | 17 µM (active) and 21.9 µM (active) | –
21 | CCCCc1oc2ccccc2c1C(=O)c1cc(I)c(OCCN(CC)CC)c(I)c1 | 34.9 µM (active) and 23.9 µM (active) | –
22 | COC(=O)Nc1nc2ccc(S(=O)c3ccccc3)cc2[nH]1 (stereo not given) | 0.756 µM (active) | –
23 | Cc1ccc2c(n1)Oc1ccc(C(C)C(=O)OCC(=O)N(C)C)cc1C2 (stereo not given) | – | -20.9% (inactive) and -25.9% (inactive)
24 | OCCO | – | -5.99% (inactive) and -0.466% (inactive)
25 | CN(C)c1nc(N(C)C)nc(N(C)C)n1 | – | -18.5% (inactive) and -1.64% (inactive)
26 | c1ccc(Nc2ccccc2)cc1 | 19.5 µM (active) | 12.7% (inactive)
27 | Cc1ccc(C)c(O)c1C | – | 1.3% (inactive) and 2.18% (inactive)
28 | C[C@]12CCC(=O)C=C1CC[C@@H]1[C@@H]2C(=O)C[C@@]2(C)[C@H]1CC[C@]2(O)C(=O)CO | – | -10% (inactive) and -11.4% (inactive)
29 | CCCCC/C=C/C=C/C=O | – | -25% (inactive)
30 | CCC(C)(O)CCCC(C)C (stereo not given) | – | 0.571% (inactive) and 1.24% (inactive)
31 | CCCCCCCCCC(=O)OC | – | 7.54% (inactive) and -2.85% (inactive)
32 | O=C(c1ccc(OCCN2CCCCC2)cc1)c1c(-c2ccc(O)cc2)sc2cc(O)ccc12 | 17.4 µM (active) and 21.9 µM (active) and 23.9 µM (active) | –
33 | COc1c(Cl)c(Cl)c(Cl)c(Cl)c1Cl | – | -6.1% (inactive) and 5.51% (inactive)
34 | O=C(Nc1ccc([N+](=O)[O-])cc1Cl)c1cc(Cl)ccc1O | 2.19 µM (active) and 827 nM (active) | –
35 | Nc1ccccc1N | – | -5.16% (inactive)
36 | c1ccncc1 | – | 5.95% (inactive) and 4.64% (inactive)
37 | Cc1c(C(N)=O)cc([N+](=O)[O-])cc1[N+](=O)[O-] | – | 1.58% (inactive) and 7.25% (inactive)
38 | C=C(C)C1CC=C(C)CC1 (stereo not given) | – | 1.72% (inactive) and 5.41% (inactive)
